Measurements reported in PubChem BioAssay (NCATS).
Values without a mark were called inactive. Results filed as inconclusive are left out. Calls of active or inactive are those of the source. Unless noted, the call rests on the fitted dose curve; in most records, active means well fitted curve in either direction with a large enough effect (not every such curve was filed as active); inconclusive means small, poorly fitted or top-dose-only effect, or another doubt; inactive means flat fitted curve, though single readings scatter.

Tests used:
[1] = molecular target: Lysosomal acid glucosylceramidase (Homo sapiens) (UniProt P04062); experiment: Glucocerebrosidase-p2 (AID 348; in the data active means potency below about 10 µM; further: potency means the concentration at half of the fitted maximal effect); conditions: purified GBA, blue fluorogenic substrate, 40 min
Procedure, shortened: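 Normal human glucocerebrosidase (0.2 nM) with blue fluorogenic substrate (80 uM final) in citrate/phosphate pH 5.9 with 10mM sodium taurocholate, 0.01% tween-20; 40 min RT, NaOH/glycine stop; fluorescence Ex 365/Em 440; AC50 from a titration from 0.6 nM upwards.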

[2] = AP1 Signaling Pathway (AID 357); conditions: ME-180 AP-1-bla reporter, EGF-induced, beta-lactamase ratio, 5 h; at 7.69 µM (top of the series) unless noted;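 further: ME-180 reporter cells stimulated with EGF at its EC50 level; on the % scale 0 is the no-effect control and ±100 the full control effect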
Procedure, shortened: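 First, ME-180 AP-1-bla cells were cultured overnight at 37 °C in low-serum Opti-MEM. Next, titrated compounds with EC50 EGF were incubated 5 hours. Finally, CCF4 was added for 2.5 hours and the 460/530 nm ratio recorded.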

[3] = molecular target: Cytochrome P450 1A2 (Homo sapiens) (UniProt P05177); experiment: p450-cyp1a2 (AID 410; calls by dose curve; further: potency means the concentration at half of the fitted maximal effect;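 on activity change, negative = inhibition: -100% = full effect of reference inhibitor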); conditions: recombinant CYP1A2, luciferin-ME demethylation, luminescence; series mostly up to 11.4 µM
Procedure, shortened: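 Read-out is luminescence from luciferin produced by CYP1A2 demethylation of Luciferin-ME (100uM, at Km). Detection reagent stopped the 60 min NADPH-dependent reaction; signals were normalized to 57 uM furafylline.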

[4] = NFAT Signaling Pathway (AID 444); conditions: Jurkat NFAT-bla M1, carbachol, beta-lactamase ratio, 5 h; at 7.69 µM (top of the series) unless noted;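 further: carbachol stimulus at about its EC50 of 1 µM final; on the % scale 0 is the no-effect control and ±100 the full control effect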
Procedure, shortened: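 Read-out: CCF4 FRET ratio (460 nm/530 nm) after 1 h RT dye loading, used for %activity and AC50 from titration series. Cells: Jurkat NFAT-β-lactamase/M1 line, treated with compound plus 1 uM carbachol for 5 h, 37 °C.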

[5] = Stat Signaling Pathway (AID 446); conditions: ME-180 SIE beta-lactamase reporter, IL-6 stimulated, 5 h; at 7.69 µM (top of the series) unless noted;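 further: ME-180 cervical cancer cells given 40 pM IL-6 alongside compound; SIE-controlled beta-lactamase reporter measured as 460/530 nm FRET emission ratio; on the % scale 0 is the no-effect control and ±100 the full control effect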
Procedure, shortened: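 Compound effects on IL-6-induced STAT reporter activity were measured in ME-180 cells. After overnight culture, cells were co-treated with 40 pM IL-6 for 5 hrs before beta-lactamase substrate loading at room temperature.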

[6] = molecular target: Glucocorticoid receptor (Homo sapiens) (UniProt P04150); experiment: GR-GFP Redistribution (AID 450;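 active means compounds whose dose series gives a full or clear partial fitted curve of increased nuclear translocation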; further: potency means the concentration at half of the fitted maximal effect); conditions: U2OS GR-GFP nuclear translocation, laser cytometry, 2 h
[7] = molecular target: Glucocorticoid receptor (Homo sapiens) (UniProt P04150); experiment: GR-EFC Redistribution (AID 451; calls by dose curve; further: potency means the concentration at half of the fitted maximal effect); conditions: CHO-K1 GR-EFC translocation, beta-gal luminescence, 2 h
Procedure, shortened: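 Translocation of GR-ED fusion to nuclear EA restores b-gal, read by luminescence after 1 h room-temperature detection. Engineered CHO-K1 biosensor cells, 1,000/well, exposed 2 h at 37 C to titrations up to 46 uM final.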

[8] = molecular target: Mitogen-activated protein kinase 10 (Mus musculus) (UniProt Q61831); experiment: JNK3 AlphaScreen Assay (AID 530); conditions: JNK3 lysate, c-Jun phosphorylation; series mostly up to 11.4 µM;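 further: kinase came from lysate of stimulated human HepG2 cells; signal reports phosphorylation of biotinylated GST-cJun 1-79 at Ser73 with 10 µM ATP; on the % scale 0 is the no-effect control and ±100 the full control effect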
Procedure, shortened: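 Kinase buffer: 20 mM Tris-HCl pH 7.6, 10 mM MgCl2, 1 mM DTT, 0.1 mM Na3VO4, 0.01% Tween-20; ATP 10 uM. Substrate biotin-GST-cJun(1-79), enzyme from activated HepG2 lysates. Detection by Ser73 phospho-antibody AlphaScreen.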

[9] = molecular target: 3',5'-cyclic-AMP phosphodiesterase 4B (Homo sapiens) (UniProt Q07343); experiment: qHTS Assay for Inhibitors of PDE-IV (AID 607; active means well fitted activation curve with a large enough effect in the main read-out, with a control signal flat, not every such curve was filed as active; further: % of control where 0% means no effect); conditions: HEK293 ACTOne CNG channel cells, membrane potential fluorescence; series mostly up to 22.9 µM
Procedure, shortened: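 ACTOne HEK293 cells carry a modified cAMP-gated CNG channel and express endogenous PDE4; plated 1000 cells/well, compounds up to 22.9 uM final. Membrane-potential dye fluorescence (ex 535/em 590) was read; parental cells received 10 uM forskolin + 100 uM RO 20-1724.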

[10] = molecular target: Cytochrome P450 2C19 (Homo sapiens) (UniProt P33261); experiment: qHTS Assay for Inhibitors and Substrates of Cytochrome P450 2C19 (AID 899; active means well fitted curve in the direction sought with a large enough effect; an effect the other way counts as inactive or inconclusive; further: nearly all actives have a fitted effect of over 60% in size; further: potency means the concentration at half of the fitted maximal effect); conditions: recombinant CYP2C19, luciferin-H EGE luminescence; series mostly up to 11.4 µM
Procedure, shortened: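 Reactions contain 5nM enzyme, 10uM Luciferin-H EGE (KM) and 50mM KPO4; compound preincubates 10 min at 37C, NADPH regeneration starts turnover for 60 min. Luminescence after detection reagent gives activity.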

[11] = Confirmation and Secondary Assay for Modulators of Hemoglobin Beta Chain Splicing at IVS2 654 locus (AID 910; active means well fitted curve in the direction sought with a large enough effect; an effect the other way counts as inactive or inconclusive;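 further: HeLa cells stably carrying EGFP split by mutant beta-globin IVS2-654 intron; per-well total GFP intensity by laser scanning cytometry after 2-day treatment; % of control where 0% means no effect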); conditions: HeLa EGFP-654 splicing reporter, GFP fluorescence, 48 h; series mostly up to 38.3 µM
Procedure, shortened: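 Readout: per-well total peak green fluorescence (488 nm ex, 500–520 nm em) from objects 5–250 µm, reflecting correct splicing of an EGFP-654 reporter. Compounds were applied for 2 days at 37 °C to overnight-plated HeLa EGFP-654 cells; controls were DMSO and 500 nM IVS2-654 PNA.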

[12] = Confirmation and Secondary Assay for Modulators of Hemoglobin Beta Chain Splicing at IVS2 705 locus (AID 930; active means well fitted curve in the direction sought with a large enough effect; an effect the other way counts as inactive or inconclusive;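 further: HeLa cells stably expressing the EGFP-705 splicing reporter; GFP fluorescence per well restored by corrected splicing of the IVS2-705 intron in EGFP; % of control where 0% means no effect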); conditions: HeLa EGFP-705 splicing reporter, GFP fluorescence, 48 h; series mostly up to 38.3 µM
Procedure, shortened: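 HeLa EGFP-705 reporter; 500 cells/well, o/n 37C 5% CO2; cpd 2 d; 488 ex/500-520 em laser scan; total peak GFP intensity/well. Ref: 500 nM […] antisense PNA.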

[13] = qHTS Assay for Identification of Small Molecule Agonists for Hypoxia Response Element Signaling Pathway (AID 914; active means well fitted activation curve with a large enough effect in the signal ratio, with a control signal flat, not every such curve was filed as active; the % refers to the signal ratio; further: % of control where 0% means no effect); conditions: ME-180 (cervical carcinoma) HRE-bla reporter, beta-lactamase ratio, CoCl2, 17 h; activation: hits give high values
Procedure, shortened: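 Read-out: CCF4 FRET ratio of 460nm to 530nm emission (excitation 405nm) after 2.5 hours at room temperature, taken from HRE-bla ME-180 cells that had been exposed to compound and EC50 CoCl2 for 17 hours.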

Sequence of 3',5'-cyclic-AMP phosphodiesterase 4B (Homo sapiens) (Q07343 whole entry, looked up): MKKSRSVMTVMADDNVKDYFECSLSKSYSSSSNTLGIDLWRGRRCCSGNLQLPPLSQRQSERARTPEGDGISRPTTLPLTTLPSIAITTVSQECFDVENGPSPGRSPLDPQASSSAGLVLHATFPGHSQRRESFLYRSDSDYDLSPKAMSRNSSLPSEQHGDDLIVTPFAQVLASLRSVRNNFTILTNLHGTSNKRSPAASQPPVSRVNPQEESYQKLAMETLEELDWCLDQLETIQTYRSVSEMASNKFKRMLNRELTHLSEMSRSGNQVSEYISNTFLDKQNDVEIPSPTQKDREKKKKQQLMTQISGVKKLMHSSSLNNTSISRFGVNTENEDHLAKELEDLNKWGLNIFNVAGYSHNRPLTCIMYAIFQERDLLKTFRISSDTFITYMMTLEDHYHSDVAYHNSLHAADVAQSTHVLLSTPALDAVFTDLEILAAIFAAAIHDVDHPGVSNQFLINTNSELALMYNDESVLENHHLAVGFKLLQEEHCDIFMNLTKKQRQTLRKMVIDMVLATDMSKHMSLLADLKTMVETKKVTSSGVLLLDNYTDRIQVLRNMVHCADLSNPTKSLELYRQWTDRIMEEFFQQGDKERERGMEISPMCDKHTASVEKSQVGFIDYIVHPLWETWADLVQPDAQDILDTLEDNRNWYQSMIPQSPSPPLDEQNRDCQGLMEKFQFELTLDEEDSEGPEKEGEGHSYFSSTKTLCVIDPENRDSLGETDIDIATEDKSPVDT
Sequence of Glucocorticoid receptor (Homo sapiens) (P04150 whole entry, looked up, the tested form may be a part): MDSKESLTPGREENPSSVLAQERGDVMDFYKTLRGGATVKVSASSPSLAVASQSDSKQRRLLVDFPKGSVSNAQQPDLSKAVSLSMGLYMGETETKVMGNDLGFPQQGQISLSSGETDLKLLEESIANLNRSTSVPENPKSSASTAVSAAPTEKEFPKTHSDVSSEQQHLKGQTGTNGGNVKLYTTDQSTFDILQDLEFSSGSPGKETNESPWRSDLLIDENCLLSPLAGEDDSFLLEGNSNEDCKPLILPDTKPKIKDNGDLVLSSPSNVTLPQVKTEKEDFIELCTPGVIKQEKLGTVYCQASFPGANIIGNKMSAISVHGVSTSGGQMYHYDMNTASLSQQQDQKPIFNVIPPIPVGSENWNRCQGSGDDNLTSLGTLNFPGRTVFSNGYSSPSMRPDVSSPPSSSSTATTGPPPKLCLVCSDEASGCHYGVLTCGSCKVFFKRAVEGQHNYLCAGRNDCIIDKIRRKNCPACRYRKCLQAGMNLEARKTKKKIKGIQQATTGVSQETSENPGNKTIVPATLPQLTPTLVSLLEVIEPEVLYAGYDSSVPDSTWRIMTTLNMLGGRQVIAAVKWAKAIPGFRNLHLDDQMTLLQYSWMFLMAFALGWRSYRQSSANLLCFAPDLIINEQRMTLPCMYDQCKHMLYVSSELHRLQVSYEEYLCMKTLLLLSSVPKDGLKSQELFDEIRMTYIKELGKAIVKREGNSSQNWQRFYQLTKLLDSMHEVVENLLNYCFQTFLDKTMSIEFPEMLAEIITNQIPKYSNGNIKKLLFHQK
Sequence of Cytochrome P450 1A2 (Homo sapiens) (P05177 whole entry, looked up): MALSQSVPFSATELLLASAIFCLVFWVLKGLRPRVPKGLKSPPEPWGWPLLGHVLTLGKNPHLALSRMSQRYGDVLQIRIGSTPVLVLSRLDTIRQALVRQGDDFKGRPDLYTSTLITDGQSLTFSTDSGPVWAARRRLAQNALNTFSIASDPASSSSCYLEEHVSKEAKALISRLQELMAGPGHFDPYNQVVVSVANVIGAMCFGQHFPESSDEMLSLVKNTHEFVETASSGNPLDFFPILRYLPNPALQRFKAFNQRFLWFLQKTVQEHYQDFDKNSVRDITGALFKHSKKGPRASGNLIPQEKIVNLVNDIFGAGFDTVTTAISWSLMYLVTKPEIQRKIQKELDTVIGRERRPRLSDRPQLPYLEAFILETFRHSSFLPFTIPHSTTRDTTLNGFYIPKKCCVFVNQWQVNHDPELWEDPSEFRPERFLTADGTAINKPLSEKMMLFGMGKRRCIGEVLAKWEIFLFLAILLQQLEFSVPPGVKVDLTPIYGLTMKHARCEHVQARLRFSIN
Sequence of Cytochrome P450 2C19 (Homo sapiens) (P33261 whole entry, looked up): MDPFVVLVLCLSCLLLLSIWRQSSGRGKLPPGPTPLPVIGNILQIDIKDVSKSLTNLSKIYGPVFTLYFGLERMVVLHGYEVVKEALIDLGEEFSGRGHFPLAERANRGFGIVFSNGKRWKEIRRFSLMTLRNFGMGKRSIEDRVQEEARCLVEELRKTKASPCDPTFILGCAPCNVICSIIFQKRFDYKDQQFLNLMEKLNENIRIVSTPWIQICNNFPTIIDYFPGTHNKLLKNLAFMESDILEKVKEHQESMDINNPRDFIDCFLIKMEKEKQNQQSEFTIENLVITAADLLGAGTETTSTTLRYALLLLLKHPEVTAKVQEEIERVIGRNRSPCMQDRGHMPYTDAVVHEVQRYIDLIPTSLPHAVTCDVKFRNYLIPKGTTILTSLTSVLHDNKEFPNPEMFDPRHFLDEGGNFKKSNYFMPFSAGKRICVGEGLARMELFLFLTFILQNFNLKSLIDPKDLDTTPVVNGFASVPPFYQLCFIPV
Sequence of Lysosomal acid glucosylceramidase (Homo sapiens) (P04062 whole entry, looked up): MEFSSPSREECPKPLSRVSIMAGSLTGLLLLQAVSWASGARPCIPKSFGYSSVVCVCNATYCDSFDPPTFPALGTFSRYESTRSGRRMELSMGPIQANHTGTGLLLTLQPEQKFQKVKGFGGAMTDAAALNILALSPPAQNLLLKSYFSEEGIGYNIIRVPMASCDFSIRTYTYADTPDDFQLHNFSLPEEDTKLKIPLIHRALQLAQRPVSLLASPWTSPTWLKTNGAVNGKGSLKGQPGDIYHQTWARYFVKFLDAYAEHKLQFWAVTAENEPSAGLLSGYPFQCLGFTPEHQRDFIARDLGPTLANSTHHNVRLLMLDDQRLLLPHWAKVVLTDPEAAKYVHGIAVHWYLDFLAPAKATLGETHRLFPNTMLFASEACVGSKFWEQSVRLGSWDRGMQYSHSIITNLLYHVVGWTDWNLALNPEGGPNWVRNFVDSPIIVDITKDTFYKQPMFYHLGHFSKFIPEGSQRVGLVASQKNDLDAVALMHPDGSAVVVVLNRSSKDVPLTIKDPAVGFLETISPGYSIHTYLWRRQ

| Compound | Potency [1] [µM] | activity change, negative = inhibition [2] [%] | activity change, negative = inhibition [3] | activity change, negative = inhibition [4] [%] | activity, negative = inhibition [5] [%] | Potency [6] [µM] | Potency [7] [µM] | Potency [8] | Potency [9] | Potency [10] | Potency [3] | outcome [11] | outcome [12] | activation [13] [%] |
| --- | --- | --- | --- | --- | --- | --- | --- | --- | --- | --- | --- | --- | --- | --- |
| O=[N+]([O-])c1cc(Cc2cc([N+](=O)[O-])c3cccnc3c2O)c(O)c2ncccc12 | > 11.4 | 18.2 | -31.1% [at 2.29 µM] | -16.4 | -1.87 | > 46 | > 9.22 | inactive | inactive | 2.51 µM (active) |  |  |  |  |
| Cn1c(=O)c2[nH]c(CCCCC(=O)O)nc2n(C)c1=O | > 11.4 | 1.28 |  | 6.73 | 1.27 | > 46 | > 9.22 | inactive | inactive | inactive | 0.794 µM (active) |  |  |  |
| CN(C)Cc1ccccc1-c1ccc2ncnc(NC3CCNCC3)c2c1 | > 11.4 | 20.2 |  | -12.2 | -2.13 | > 46 | > 46 | inactive | inactive |  | inactive | inactive | inactive |  |
| O=C(O)[C@H]([C@H]1NCCS1)N1Cc2ccccc2C1 | > 11.4 | 11 | -13.4% [at 2.29 µM] | 5.16 | 2.46 | > 46 | > 9.22 | inactive | inactive |  |  |  |  | 13.9 |
| C/C(=N\NC(=O)c1ccncc1)c1ccc2ccccc2c1O | > 11.4 | 7.91 |  | -7.25 | -3.43 | > 46 | > 9.22 | inactive | inactive | 0.501 µM (active) | 3.98 µM (active) |  |  |  |
| O=C(O)CC1(CC(=O)O)Nc2ccccc2SC1=O | > 11.4 | -1.59 | 2% [at 2.29 µM] | 5.68 | 2.07 | > 46 | > 9.22 | inactive | inactive | inactive |  |  |  |  |
| N=C(N)SCCSC(=N)N | > 11.4 | 5.54 |  | -2.2 | 12.3 | > 46 | > 9.22 | inactive | inactive |  | 2 µM (active) |  |  | -2.21 |
| Clc1ccc(-c2nnc(-c3cccc4ccccc34)o2)cc1Cl | > 11.4 | -2.21 |  | 18.6 | 10.3 | > 46 | > 9.22 | inactive | inactive | inactive | 2 µM (active) |  |  |  |
| Nc1c(S(N)(=O)=O)cc(S(N)(=O)=O)cc1S(N)(=O)=O | > 11.4 | 2.78 |  | 7.97 | 1.94 | > 46 | > 9.22 | inactive | inactive | inactive | inactive |  |  |  |
| Nc1nc(-c2cccc([N+](=O)[O-])c2)cc(-c2cc(-c3cccc([N+](=O)[O-])c3)nc(N)n2)n1 | > 11.4 | -0.341 | 0.3% [at 2.29 µM] | 6.8 | 3.52 | > 46 | > 9.22 | inactive | inactive |  |  |  |  | 18.2 |
| COc1ccc(NC(=S)Nc2ccccc2)cc1 | > 11.4 | 0.508 |  | 6.45 | 10.3 | > 46 | > 9.22 | inactive | inactive | 2 µM (active) | 1.26 µM (active) |  |  | 8.18 |
| Clc1ccc(-c2noc(CN3CCCCC3)n2)cc1 | > 11.4 | 1.13 |  | 2.07 | -0.202 | > 46 | > 9.22 | inactive | inactive | 1.58 µM (active) | 0.631 µM (active) |  |  |  |
| Cn1c(=O)c2c(nc(C(=N)SCC(=O)O)n2C)n(C)c1=O | > 11.4 | -5.29 |  | 4.58 | -6.13 | > 46 | > 9.22 | inactive | inactive | inactive | 1.26 µM (active) |  |  |  |
| CN(C)CCNc1ccccn1 | > 11.4 | -8.09 |  | 12.6 | 3.69 | > 46 | > 9.22 | inactive | inactive | inactive | inactive |  |  |  |
| O=C(O)c1ccc(Oc2nc3ccccc3s2)cc1 | > 11.4 | -5.86 |  | 11.2 | 5.77 | > 46 | > 9.22 | inactive | inactive | 3.98 µM (active) | 3.16 µM (active) |  |  |  |
